Screening data (PubChem BioAssay)
Rows were chosen to be rich in hits. Some 2.7% of all compounds tested hit in one or more screens of this group.
Shn3 inh set2 – inhibitors of Schnurri-3 3'UTR reporter in osteoblasts | AID 588674 | Clone20 osteoblast Shn3 3'UTR firefly luciferase, 24 h | inhibition, % at 12.5 µM | hit rate 0.52% among 360,000;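 active means mean inhibition of at least 75% with every replicate also reaching 75%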;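 further: 0% = median of neutral control wells and 100% = pilot-screen positive control compound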
Peg3 prom inh – reduces Peg3 promoter-driven luciferase expression in HeLa | hit rate 1.7% among 360,000 | AID 588405 | HeLa PEG-Prom luciferase reporter, luminescence, overnight | inhibition, % at 20 µM;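 active means inhibition of at least 50% at 20 µM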
HIF-2a inh – HIF-2a inhibition | 786-0 RCC cells HIF-2a reporter, luciferase luminescence, overnight | inhibition, % at 18.8 µM | hit rate 0.72% among 360,000 | AID 624352;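 active means inhibition of the luminescence signal of 40% or more relative to plate controls, in a single-dose primary screen at 18.75 µM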
CF NFkB block – blocks PAF-induced NF-kB reporter in cystic fibrosis cells. hit rate 0.86% among 360,000. KKLEB NF-kB-GFP reporter, GFP fluorescence overnight. inhibition, % at 5 µM;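 active means at least 50% inhibition at 5 µM, scaled per plate between neutral and stimulator controls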;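 further: PAF is a Pseudomonas aeruginosa culture filtrate used as stimulus; plate controls were PAF-stimulated DMSO wells for no effect and unstimulated DMSO wells for full effect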
KKLEB cytotox – counter-screen for CF NF-kB inhibitors: cytotoxicity; KKLEB CF airway cells viability, ATPlite luminescence, overnight; active compounds read low; cells stimulated with P. aeruginosa culture filtrate; activity change (cytotoxicity), % at 5 µM; hit rate 0.36% among 360,000; AID 602141;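 active means corrected activity change at or below -50% at 5 µM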
MITF TRPM1 inh – MITF TRPM1 promoter inhibition in SK-MEL-5 cells | SK-MEL-5 TRPM1 promoter luciferase, 24 h | hit rate 0.83% among 330,000 | inhibition, % at 12.5 µM | AID 488899;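 active means mean inhibition across replicates of 60% or more, whatever share of single replicates reaches that level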
* hit, by the source's call.

Results for CC(C)n1cc(/C=C/c2cc[n+](C)cc2)c2ccccc21 ?
Shn3 inh set2: 28; Peg3 prom inh: 22; HIF-2a inh: 16; CF NFkB block: -78; KKLEB cytotox: 5; MITF TRPM1 inh: 63*

What do the screens show for `COc1ccc(NC(=O)C(NC(=O)c2ccccc2)C(C)C)cc1` (stereo unspecified)?
Shn3 inh set2: 12; Peg3 prom inh: 12; HIF-2a inh: 20; CF NFkB block: -1; KKLEB cytotox: 2; MITF TRPM1 inh: -4

How did CN1C2=CC=CC=CC2=[N+](C)C12C([N+](=O)[O-])=CC(=[N+]([O-])[O-])C=C2[N+](=O)[O-] (stereo unspecified) do in these assays?
Shn3 inh set2: 4; Peg3 prom inh: 30; HIF-2a inh: 0; CF NFkB block: 17; KKLEB cytotox: -16; MITF TRPM1 inh: 70*

Results for COc1ccc(NC(C)C(=O)N/N=C/c2c(O)ccc3ccccc23)cc1 (stereo unspecified) ?
Shn3 inh set2: 48; Peg3 prom inh: 57*; HIF-2a inh: 16; CF NFkB block: -13; KKLEB cytotox: -9; MITF TRPM1 inh: 44

Results for CC1=C(C(=O)OCc2ccccc2)C(c2ccc(C)cc2)NC(=O)N1 (stereo unspecified) ?
Shn3 inh set2: 19; Peg3 prom inh: 26; HIF-2a inh: 27; CF NFkB block: 16; KKLEB cytotox: -8

Results for NC(=S)NC1CCS(=O)(=O)C1 (stereo unspecified) ?
Shn3 inh set2: 4; Peg3 prom inh: -1; HIF-2a inh: 10; CF NFkB block: -15; KKLEB cytotox: -10; MITF TRPM1 inh: -3

What do the screens show for `O=C1CC(c2ccc(O)c(O)c2)Oc2c1ccc(O)c2O` (stereo unspecified)?
Shn3 inh set2: -6; Peg3 prom inh: -21; HIF-2a inh: 13; CF NFkB block: 12; KKLEB cytotox: -16; MITF TRPM1 inh: -8

What do the screens show for `C[C@]12CC[C@H](O)CC1=CCC1C2CC[C@@]2(C)C1CC[C@@H]2NCc1ccccc1` (stereo partly specified)?
Shn3 inh set2: 64; Peg3 prom inh: 12; HIF-2a inh: 20; CF NFkB block: -9; KKLEB cytotox: -4

What do the screens show for `Cc1ccccc1/C=N/Nc1ccnc2cc(Cl)ccc12`?
Shn3 inh set2: 82; Peg3 prom inh: 94*; HIF-2a inh: -53; CF NFkB block: -57; KKLEB cytotox: -23; MITF TRPM1 inh: 68*

What do the screens show for `CCCCN1C(=O)C(CC(=O)NCc2cccc3ccccc23)CC(C(=O)N2CCCCCC2)=C1C` (stereo unspecified)?
HIF-2a inh: 16

Results for Nc1nonc1C(=O)NCCNCc1cc(Br)ccc1OCc1ccc(F)cc1 ?
Shn3 inh set2: 90*; Peg3 prom inh: 20; HIF-2a inh: 10; CF NFkB block: -9; KKLEB cytotox: -13; MITF TRPM1 inh: -6

Results for CCCCCC(=O)N/N=C(\C)c1ccccn1 ?
Shn3 inh set2: 39; Peg3 prom inh: 9; HIF-2a inh: -13; CF NFkB block: -11; KKLEB cytotox: 3; MITF TRPM1 inh: 16

What do the screens show for `O=C(C[C@H]1C/C=C\CC[C@@H](Cc2ccc(F)cc2)C(=O)O[C@@H](c2ccccc2)CNC1=O)N[C@@H](CO)Cc1ccccc1`?
Shn3 inh set2: 5; Peg3 prom inh: 88*; HIF-2a inh: -1; CF NFkB block: -4; KKLEB cytotox: -9; MITF TRPM1 inh: -5

How did COc1ccc(C(=O)C(CCC(CNC(C)(C)C)C(=O)c2ccc(OC)cc2)CNC(C)(C)C)cc1 (stereo unspecified) do in these assays?
Shn3 inh set2: 5; Peg3 prom inh: 105*; HIF-2a inh: 45*; CF NFkB block: 42; KKLEB cytotox: -27; MITF TRPM1 inh: 95*

How did CC(=O)Nc1ccc(CN(C)c2c(C)nc3ccc(C(=O)N(C)Cc4ccco4)cn23)cc1 do in these assays?
Shn3 inh set2: -4; Peg3 prom inh: 7; HIF-2a inh: 14; CF NFkB block: 15; KKLEB cytotox: -10

What do the screens show for `Cn1c(=O)c(C(=O)NNC(=O)c2cccc(Cl)c2)c(O)c2ccccc21`?
Shn3 inh set2: 3; Peg3 prom inh: 64*; HIF-2a inh: 13; CF NFkB block: 73*; KKLEB cytotox: -24; MITF TRPM1 inh: 19

How did CCNc1ccc(Br)cc(C(=O)/C=C/c2c(Cl)cccc2Cl)c1=O do in these assays?
Shn3 inh set2: 57; Peg3 prom inh: 104*; HIF-2a inh: 68*; CF NFkB block: -8; KKLEB cytotox: 5; MITF TRPM1 inh: 83*

Results for O=C(NNC(=S)NC(=O)c1sc2ccccc2c1Cl)c1ccc(Cl)cc1 ?
Shn3 inh set2: -41; Peg3 prom inh: -23; HIF-2a inh: -95; CF NFkB block: 76*; KKLEB cytotox: -65*; MITF TRPM1 inh: 31

What do the screens show for `O=C(NCCc1ccccc1C(F)(F)F)c1cc(COc2ccccc2)on1`?
Shn3 inh set2: -7; Peg3 prom inh: 8; HIF-2a inh: -3; CF NFkB block: 5; KKLEB cytotox: -5

How did CN(C(=O)CSc1nncc2ccccc12)c1ccccc1 do in these assays?
Shn3 inh set2: -9; Peg3 prom inh: -12; HIF-2a inh: -22; CF NFkB block: 16; KKLEB cytotox: -8

How did COC(=O)c1cc(=O)n(Cc2ccc3c(c2)OCO3)c(=Nc2ccccc2)s1 do in these assays?
Shn3 inh set2: 8; Peg3 prom inh: 17; HIF-2a inh: 16; CF NFkB block: 16; KKLEB cytotox: 1

How did CCOC(=O)[C@]12CCCC=C1N(CCC1=CCCCC1)C(=O)[C@H](CC(=O)N1CCN(C(=O)C3CC3)CC1)C2 do in these assays?
HIF-2a inh: 9

What do the screens show for `N#Cc1ccc(Nc2nc(-c3ccccc3)c(C(=O)c3ccccc3)s2)cc1`?
Shn3 inh set2: 2; Peg3 prom inh: 61*; HIF-2a inh: -97; CF NFkB block: 15; KKLEB cytotox: 12

What do the screens show for `CC(=O)c1cccc(NS(=O)(=O)c2ccc(-c3cnc(C4CC4)o3)cc2)c1`?
Shn3 inh set2: 85*; Peg3 prom inh: 47; HIF-2a inh: 21; CF NFkB block: 14; KKLEB cytotox: -12; MITF TRPM1 inh: 36

How did CCc1nc2c(OCC(=O)C(C)(C)C)cccn2c1N(C)C(=O)c1ccc(C)cc1 do in these assays?
Shn3 inh set2: 0; Peg3 prom inh: 18; HIF-2a inh: 10; CF NFkB block: -21; KKLEB cytotox: 16

How did Cc1cc2nc(-c3nnnn3C3CCCCC3)c(=O)[nH]c2cc1C do in these assays?
HIF-2a inh: 7

How did CCOC(=O)[C@]12CCCC=C1N(CCC1=CCCCC1)C(=O)[C@H](CC(=O)NCc1cccc3ccccc13)C2 do in these assays?
HIF-2a inh: -3

Results for Cc1cc(C(=O)N2CCCC(C)(C(=O)NS(=O)(=O)C3CC3)C2)n(C(C)(C)C)n1 (stereo unspecified) ?
Shn3 inh set2: 5; Peg3 prom inh: 0; HIF-2a inh: 8; CF NFkB block: 4; KKLEB cytotox: 0
